Records with an inconclusive call do not appear. Calls of active or inactive are those of the source. The call rests on the fitted dose curve; in most records, active means well fitted curve in the direction sought with a large enough effect in the repeat runs; inconclusive means weak or mixed curves; inactive means no such curve, though single readings can be large; an effect the other way counts as inactive or inconclusive.
Tests used:
[1] = qHTS RealTime-Glo MT Cell Viability Assay in HepG2 cells - 40 hour (AID 1224870); further: nearly all actives have a fitted effect of over 50% in size
In short: (§1)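 HepG2 cells mixed with RealTime-Glo MT reagents (NanoLuc plus cell-permeant prosubstrate) were seeded at 600 cells/well, incubated 5 h at 37 C/5% CO2, then pinned with compounds in DMSO; nonlytic luminescence tracked viability during 40 h treatment.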

[2] = A CellTox Green Cytotoxicity Assay to monitor cytotoxicity in HEK293 cells - 40 hour (AID 1224871); further: nearly all actives have a fitted effect of over 45% in size
In short: (§2)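 Cytotoxicity was tracked continuously in HEK293 cells by a DNA-binding dye excluded from viable cells. Compounds were transferred in DMSO 5 h after seeding; fluorescence was recorded at intervals up to 40 h.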

[3] = qHTS RealTime-Glo MT Cell Viability Assay in HEK293 cells - 16 hour (AID 1224872); further: top concentration of the series differs between compounds; nearly all actives have a fitted effect of over 50% in size
In short: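 Nonlytic real-time viability readout: viable cells convert prosubstrate to NanoLuc substrate, giving luminescence proportional to live cell number. HEK293, 600 cells/well, compound added after 5 h, continuous culture at 37 C.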

[4] = qHTS RealTime-Glo MT Cell Viability Assay in HepG2 cells - 8 hour (AID 1224873); further: nearly all actives have a fitted effect of over 55% in size
In short: as §1

[5] = qHTS RealTime-Glo MT Cell Viability Assay in HEK293 cells - 40 hour (AID 1224874); details: RealTime-Glo luminescence; max response: hits give low values; further: nearly all actives have a fitted effect of over 50% in size
In short: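 Nonlytic bioluminescent viability monitoring. HEK293 at 600 cells/well with reagent; 5 h settle; compound transfer by pintool; plates held at 37 C and read at set time points.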

[6] = A CellTox Green Cytotoxicity Assay to monitor cytotoxicity in HEK293 cells - 24 hour (AID 1224875); further: series mostly up to about 77 µM; nearly all actives have a fitted effect of over 45% in size
In short: as §2

[7] = A CellTox Green Cytotoxicity Assay to monitor cytotoxicity in HepG2 cells - 16 hour (AID 1224876); further: nearly all actives have a fitted effect of over 45% in size
In short: (§3)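 Real-time, homogeneous cytotoxicity readout: dead-cell DNA staining by CellTox Green in HepG2 monolayers, fluorescence measured at timed intervals up to 40 h of continuous compound exposure.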

[8] = qHTS RealTime-Glo MT Cell Viability Assay in HepG2 cells - 32 hour (AID 1224877); further: nearly all actives have a fitted effect of over 55% in size
In short: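 Luminescence read-out: viable HepG2 cells reduce a prosubstrate to a NanoLuc substrate, giving a signal proportional to live cell number. Reads taken at 0, 8, 16, 24, 32 and 40 h of compound exposure at 37 C.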

[9] = A CellTox Green Cytotoxicity Assay to monitor cytotoxicity in HepG2 cells - 24 hour (AID 1224878); further: nearly all actives have a fitted effect of over 45% in size
In short: as §3

[10] = A CellTox Green Cytotoxicity Assay to monitor cytotoxicity in HepG2 cells - 40 hour (AID 1224879); further: nearly all actives have a fitted effect of over 40% in size
In short: as §3
On the % scale 0 is the no-effect control and ±100 the full control effect.

Nc1ccccc1S(=O)(=O)O
inactive: Potency [1] | Potency [2] | Potency [3] | Potency [4] | max response [5] 0.0936% | Potency [6] | Potency [7] | Potency [8] | Potency [9] | Potency [10]

CC(C)(O)C(=O)c1ccccc1
inactive: Potency [1] | Potency [2] | Potency [3] | Potency [4] | max response [5] 1.69% | Potency [6] | Potency [7] | Potency [8] | Potency [9] | Potency [10]

CC(C)(O)C#CC(C)(C)O
inactive: Potency [1] | Potency [2] | Potency [3] | Potency [4] | max response [5] 4.69% | Potency [6] | Potency [7] | Potency [8] | Potency [9] | Potency [10]

CN1N=C(C(N)=O)CCC1=O
inactive: Potency [1] | Potency [2] | Potency [3] | Potency [4] | max response [5] 0.803% | Potency [6] | Potency [7] | Potency [8] | Potency [9] | Potency [10]

CC(C)=CCCC(C)CC(=O)O (stereo not drawn)
inactive: Potency [1] | Potency [2] | Potency [3] | Potency [4] | max response [5] 2.41% | Potency [6] | Potency [7] | Potency [8] | Potency [9] | Potency [10]

C=COCC1CCC(CO)CC1 (stereo not drawn)
inactive: Potency [1] | Potency [2] | Potency [3] | Potency [4] | max response [5] 11.5% | Potency [6] | Potency [7] | Potency [8] | Potency [9] | Potency [10]

C[C@H](NC(CCc1ccccc1)C(=O)O)C(=O)N1CCC[C@H]1C(=O)O (stereo partly drawn)
inactive: Potency [1] | Potency [2] | Potency [3] | Potency [4] | max response [5] -70.9% | Potency [6] | Potency [7] | Potency [8] | Potency [9] | Potency [10]

O=c1cc(CO)occ1O
inactive: Potency [1] | Potency [2] | Potency [3] | Potency [4] | max response [5] 3.18% | Potency [6] | Potency [7] | Potency [8] | Potency [9] | Potency [10]

Nc1c[n+](N2CCOCC2)no1
inactive: Potency [1] | Potency [2] | Potency [3] | Potency [4] | max response [5] 0.673% | Potency [6] | Potency [7] | Potency [8] | Potency [9] | Potency [10]

CC(=O)N(CC(O)CO)c1c(I)c(C(=O)NCCO)c(I)c(C(=O)NCC(O)CO)c1I (stereo not drawn)
inactive: Potency [1] | Potency [2] | Potency [3] | Potency [4] | max response [5] 9.14% | Potency [6] | Potency [7] | Potency [8] | Potency [9] | Potency [10]

CCCN1CCCC[C@H]1C(=O)Nc1c(C)cccc1C
inactive: Potency [1] | Potency [2] | Potency [3] | Potency [4] | max response [5] 3.8% | Potency [6] | Potency [7] | Potency [8] | Potency [9]

OCCCC1CCCCC1
inactive: Potency [1] | Potency [2] | Potency [3] | Potency [4] | max response [5] 11.3% | Potency [6] | Potency [7] | Potency [8] | Potency [9] | Potency [10]

CC(=O)OCC(=O)[C@@]1(O)CCC2C3CCC4=CC(=O)CC[C@]4(C)C3[C@@H](O)C[C@@]21C (stereo partly drawn)
inactive: Potency [1] | Potency [2] | Potency [3] | Potency [4] | max response [5] -13.4% | Potency [6] | Potency [7] | Potency [8] | Potency [9] | Potency [10]

CC(C)NCC(O)c1ccc(NS(C)(=O)=O)cc1 (stereo not drawn)
inactive: Potency [1] | Potency [2] | Potency [3] | Potency [4] | max response [5] 4.96% | Potency [6] | Potency [7] | Potency [8] | Potency [9] | Potency [10]

CC(=O)CC(C)C
inactive: Potency [1] | Potency [2] | Potency [3] | Potency [4] | max response [5] 14.5% | Potency [6] | Potency [7] | Potency [8] | Potency [9] | Potency [10]

CCOC(=O)c1c(C)n(C)c2ccc(O)cc12
inactive: Potency [1] | Potency [2] | Potency [3] | Potency [4] | max response [5] -25.6% | Potency [6] | Potency [7] | Potency [8] | Potency [9] | Potency [10]

CCC(=O)OC(C)c1ccccc1 (stereo not drawn)
inactive: Potency [1] | Potency [2] | Potency [3] | Potency [4] | max response [5] -2.17% | Potency [7] | Potency [8] | Potency [9] | Potency [10]

O=[N+]([O-])c1ccc(F)cc1F
inactive: Potency [1] | Potency [2] | Potency [3] | Potency [4] | max response [5] 9.7% | Potency [6] | Potency [7] | Potency [8] | Potency [9] | Potency [10]

CCCc1cc(C(N)=S)ccn1
inactive: Potency [1] | Potency [2] | Potency [3] | Potency [4] | max response [5] 2.82% | Potency [6] | Potency [7] | Potency [8] | Potency [9] | Potency [10]

CC(C)(C)NCCNC(C)(C)C
inactive: Potency [1] | Potency [2] | Potency [3] | Potency [4] | max response [5] -0.754% | Potency [6] | Potency [7] | Potency [8] | Potency [9] | Potency [10]

CCc1cccc2c(CCO)c[nH]c12
inactive: Potency [1] | Potency [2] | Potency [3] | Potency [4] | max response [5] 0.292% | Potency [6] | Potency [7] | Potency [8] | Potency [9] | Potency [10]

CC1(C)CO[C@@H](CC(=O)O)CN1
inactive: Potency [1] | Potency [2] | Potency [3] | Potency [4] | max response [5] 4.58% | Potency [6] | Potency [7] | Potency [8] | Potency [9] | Potency [10]

— PubChem BioAssay (Tox21)
